The text below walks through data of PubChem BioAssay (Tox21).

Assay [1] can be described thus: qHTS RealTime-Glo MT Cell Viability Assay in HEK293 cells - 8 hour (AID 1224887). For activity change, negative = cytotoxicity: top concentration of the series differs between compounds. Note: nearly all actives have a fitted effect of over 50% in size. Note: potency is the fitted concentration of half-maximal effect. In outline:
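600 cells/well were plated with the nonlytic NanoLuc/prosubstrate reagent, pre-incubated 5 h, then given 23 nL of compound in DMSO. Incubation at 37 C for 40 h, with luminescence from viable-cell-reduced substrate read repeatedly from 0 h.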
In general terms: In qHTS, concentration-response curves come from the screen itself.

Assay [2] in a line: A CellTox Green Cytotoxicity Assay to monitor cytotoxicity in HEK293 cells - 16 hour (AID 1224888). Note: nearly all actives have a fitted effect of over 35% in size. Note: potency is the fitted concentration of half-maximal effect. The method in brief: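 HEK293 cells, 600/well, were preincubated 5 hours and then exposed to compounds at 37 C for up to 40 hours. A cell-impermeant cyanine dye staining dead-cell DNA was read by fluorescence at 0, 8, 16, 24, 32 and 40 h time points.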
Assay [3] can be described thus: A CellTox Green Cytotoxicity Assay to monitor cytotoxicity in HepG2 cells - 8 hour (AID 1224890). Note: nearly all actives have a fitted effect of over 45% in size. In outline: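 HepG2 cells, 600/well, preincubated 5 h with CellTox Green dye, then exposed to Tox21 compounds in DMSO at 37 C for up to 40 h. Dead-cell DNA fluorescence read at the indicated time point.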
Assay [4] is described as follows: qHTS assay to identify small molecule antagonists of the estrogen receptor alpha (ER-alpha) signaling pathway using the BG1 cell line in the presence of 0.1 nM 17-beta-estradiol - cell viability counter screen (AID 1259241). Note: nearly all actives have a fitted effect of over 40% in size. The method in brief:
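CellTiter-Fluor read (30 min, 37C) on ER-alpha/ERE-luc VM7Luc4E2 cells; 22 hr compound treatment; agonist 0.1 nM E2 final; same-well multiplex.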

Assay [5] can be described thus: qHTS assay to identify small molecule antagonists of the androgen receptor (AR) signaling pathway using the MDA cell line in the presence of 0.5 nM R1881 - cell viability counter screen (AID 1259242). Note: nearly all actives have a fitted effect of over 45% in size. In outline:
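MDA-kb2 cells (MMTV-luciferase, AR/GR responsive) were treated with compounds plus 0.5 nM R1881 (final) for 16 hr at 37C, 0% CO2. Viability was then read in the same wells as live-cell protease fluorescence (CellTiter-Fluor, 30 min).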

Assay [6] is described as follows: qHTS assay to identify small molecule HDAC inhibitors (AID 1259364). Note: top concentration of the series differs between compounds; nearly all actives have a fitted effect of over 45% in size. In outline:
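Wild-type HCT-116 cells, plated overnight at 37 C, exposed to compounds 2 hr at 37 C; luminogenic HDAC-Glo substrate then added 30 min at room temperature. Luminescence reports relative endogenous class I/II HDAC activity.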

A short description of assay [7]: qHTS assay to identify small molecule HDAC inhibitors - cell viability counter screen (AID 1259365). Note: series mostly up to about 92 µM; nearly all actives have a fitted effect of over 50% in size. The method in brief:
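To flag cytotoxic hits, 1,500 wild-type HCT-116 cells per well, plated the day before, receive test compounds for 2hr at 37 C before CellTiter-Glo reagent and a luminescence read.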

Assay [8] is described as follows: qHTS assay to identify small molecule agonists of the sonic hedgehog signaling (Shh) pathway - cell viability counter screen (AID 1259366). Note: nearly all actives have a fitted effect of over 50% in size. Note: potency is the fitted concentration of half-maximal effect. In outline:
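Fluorescence from CellTiter-Fluor reports live cells in this counter screen. NIH/3T3-derived Gli1-Luc reporter cells receive test compounds for 24hr at 37C; reagent goes in at 23hr.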

A short description of assay [9]: qHTS assay to identify small molecule antagonists of the sonic hedgehog signaling (Shh) pathway - cell viability counter screen (AID 1259367). Note: nearly all actives have a fitted effect of over 55% in size. Note: potency is the fitted concentration of half-maximal effect. In outline: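 Cells: 3T3 Gli1-Luc, 2,000/well, 4 hr pre-incubation. Compounds in DMSO, then conditioned medium. Incubation 24 hr, 37C, 5% CO2. CellTiter-Fluor at 23 hr, 1 hr, fluorescence.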
Assay [10] can be described thus: qHTS assay to identify small molecule agonists of the sonic hedgehog signaling (Shh) pathway (AID 1259368; calls by dose curve;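 note: NIH/3T3-derived 3T3Gli1-Luc cells carrying a stable Gli1-driven firefly luciferase reporter; series mostly up to about 92 µM; nearly all actives have a fitted effect of over 15% in size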). The method in brief: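 NIH/3T3-derived 3T3Gli1-Luc cells with stably integrated Gli1-driven firefly luciferase, 2,000 cells/well, compounds added after 4 hr. Incubated 24 hr at 37C, 5% CO2; luminescence read after 30 min with luciferase reagent at room temperature.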

Assay [11] can be described thus: qHTS assay to identify small molecule agonists of the androgen receptor (AR) signaling pathway in the presence of an antagonist - cell viability counter screen (AID 1259379).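 Note: MDA-kb2 human breast cancer cells carrying an MMTV luciferase reporter; series mostly up to about 92 µM; nearly all actives have a fitted effect of over 25% in size.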 In outline:
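MDA-kb2 cells (MMTV-luciferase, AR/GR), 3,000/well, 5 h attachment, then 3.0 µM nilutamide (final) and compounds at 15 concentrations. Viability by CellTiter-Fluor fluorescence after 16 h at 37 °C, 0% CO2, in the reporter wells.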

The nature of assay [12]: qHTS assay to identify small molecule agonists of the estrogen receptor beta (ER-beta) signaling pathway - cell viability counter screen (AID 1259380). Note: nearly all actives have a fitted effect of over 30% in size. Note: potency is the fitted concentration of half-maximal effect. In outline:
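ER-beta-UAS-bla HEK293T cells in medium with 2% charcoal-stripped FBS, pre-incubated 6 hr, then treated 16 hr at 37C. Cytotoxicity read in the same wells by CellTiter-Glo luminescence after 30 min at room temperature.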

The target in assay [13] is Estrogen receptor (Homo sapiens) (UniProt P03372). The experiment in a line: qHTS assay to identify small molecule antagonists of the estrogen receptor alpha (ER-alpha) signaling pathway using the BG1 cell line in the presence of 0.1 nM 17-beta-estradiol (AID 1259244). Note: nearly all actives have a fitted effect of over 50% in size. Note: potency is the fitted concentration of half-maximal effect. In outline: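 VM7Luc4E2 cells (endogenous full-length ER-alpha, 4×ERE-luciferase), kept 5 days in phenol red-free, charcoal-stripped FBS medium; 4,000 cells/well. Compounds added with 0.1 nM (final) 17beta-estradiol, 22 hr at 37C; luminescence read with ONE-Glo after 30 min.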

The target in assay [14] is Estrogen receptor beta (Homo sapiens) (UniProt Q92731). The assay can be described thus: qHTS assay to identify small molecule antagonists of the estrogen receptor beta (ER-beta) signaling pathway (AID 1259378; active = well fitted inhibition curve with a large enough effect in the signal ratio in the repeat runs, not every such curve was filed as active; the % refers to the signal ratio; note: potency is the fitted concentration of half-maximal effect). The method in brief: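 Antagonist mode: compounds added to beta-lactamase reporter HEK293T ER-beta-UAS cells stimulated with E2 (1nM final), 16 hr at 37C. LiveBLAzer B/G FRET substrate, 2 hours room temperature, fluorescence read-out.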

The target in assay [15] is Androgen receptor (Homo sapiens) (UniProt P10275). The experiment in a line: qHTS assay to identify small molecule agonists of the androgen receptor (AR) signaling pathway in the presence of an antagonist (AID 1259381; calls by dose curve; note: nearly all actives have a fitted effect of over 15% in size). The method in brief: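 MDA-kb2 cells carrying MMTV-luciferase (AR/GR responsive), 3,000 cells/well, co-treated with 3.0 uM nilutamide final. Compounds at 15 concentrations, 16 hr at 37C without CO2. Luciferase luminescence read after 30 min with ONE-Glo.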

Assay [16] can be described thus: qHTS assay to identify small molecule antagonists of the sonic hedgehog signaling (Shh) pathway (AID 1259369; calls by dose curve; note: nearly all actives have a fitted effect of over 45% in size; note: potency is the fitted concentration of half-maximal effect). In outline: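 NIH/3T3-derived Gli1-Luc reporter cells plated 4 h, dosed with compound, then stimulated with conditioned medium for 24 h at 37 C. Firefly luciferase luminescence read after 30 min with detection reagent at room temperature.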
Assay [17] addresses Estrogen receptor beta (Homo sapiens) (UniProt Q92731). The assay can be described thus: qHTS assay to identify small molecule agonists of the estrogen receptor beta (ER-beta) signaling pathway (AID 1259377; active = well fitted activation curve with a large enough effect in the signal ratio in the repeat runs, not every such curve was filed as active; the % refers to the signal ratio). The method in brief:
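Screening used GripTite ER-beta-UAS-bla cells held in 2% charcoal-stripped FBS medium. After overnight (16 hr) compound incubation at 37C, beta-lactamase activity was detected with a FRET substrate by fluorescence.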

Assay [18] deals with Androgen receptor (Homo sapiens) (UniProt P10275). The experiment in a line: qHTS assay to identify small molecule antagonists of the androgen receptor (AR) signaling pathway using the MDA cell line in the presence of 0.5 nM R1881 (AID 1259243). Note: nearly all actives have a fitted effect of over 50% in size. Note: potency is the fitted concentration of half-maximal effect. The method in brief:
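MDA-kb2 cells (MMTV-luciferase, responsive to AR and GR) at 3,000/well, rested 5 h at 37C, 0% CO2, then given compounds plus 0.5 nM R1881 (final) for 16 hr. Luciferase read with ONE-Glo after 30 min at room temperature.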

Assay [19] can be described thus: qHTS RealTime-Glo MT Cell Viability Assay in HepG2 cells - 0 hour (AID 1224889). Note: nearly all actives have a fitted effect of over 50% in size. In outline: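 Luminescence read-out: viable HepG2 cells reduce a prosubstrate to a NanoLuc substrate, giving a signal proportional to live cell number. Reads taken at 0, 8, 16, 24, 32 and 40 h of compound exposure at 37 C.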

SMILES strings stand for the structures. A number with no mark means an inactive call. Records with an inconclusive call do not appear. The source made the active and inactive calls. Unless noted, calls come from the whole dose curve; as a rule, active = well fitted curve in the direction sought with a large enough effect in the repeat runs; inconclusive = weak or mixed curves; inactive = no such curve, though single readings can be large; an effect the other way counts as inactive or inconclusive.
% is set by controls: 0 for no effect and ±100 for the full control effect.

Sequence of Androgen receptor (Homo sapiens) (P10275 whole entry, looked up): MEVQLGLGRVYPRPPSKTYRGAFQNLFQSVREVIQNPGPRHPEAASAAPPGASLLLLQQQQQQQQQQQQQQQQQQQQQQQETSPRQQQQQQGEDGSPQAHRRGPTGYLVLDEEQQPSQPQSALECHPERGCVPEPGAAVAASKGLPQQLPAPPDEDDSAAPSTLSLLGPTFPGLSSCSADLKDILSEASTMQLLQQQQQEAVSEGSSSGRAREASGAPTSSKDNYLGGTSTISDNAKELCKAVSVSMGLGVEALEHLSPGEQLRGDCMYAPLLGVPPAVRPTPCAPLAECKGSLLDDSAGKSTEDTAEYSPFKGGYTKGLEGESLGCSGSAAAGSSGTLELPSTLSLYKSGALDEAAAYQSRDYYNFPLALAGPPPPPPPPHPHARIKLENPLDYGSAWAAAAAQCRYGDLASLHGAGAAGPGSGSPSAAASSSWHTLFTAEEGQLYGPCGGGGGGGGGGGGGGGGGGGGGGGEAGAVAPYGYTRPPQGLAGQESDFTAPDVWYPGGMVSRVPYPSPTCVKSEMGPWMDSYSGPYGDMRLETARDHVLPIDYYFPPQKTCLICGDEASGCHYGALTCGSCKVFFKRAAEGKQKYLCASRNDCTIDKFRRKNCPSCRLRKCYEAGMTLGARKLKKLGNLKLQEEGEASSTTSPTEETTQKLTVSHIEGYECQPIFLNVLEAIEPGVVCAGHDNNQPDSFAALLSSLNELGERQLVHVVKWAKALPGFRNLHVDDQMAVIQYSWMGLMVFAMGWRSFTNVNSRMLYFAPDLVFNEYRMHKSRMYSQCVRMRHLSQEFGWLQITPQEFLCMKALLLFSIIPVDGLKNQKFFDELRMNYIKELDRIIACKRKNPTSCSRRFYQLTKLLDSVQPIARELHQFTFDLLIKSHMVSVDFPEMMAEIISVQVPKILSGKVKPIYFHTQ
Sequence of Estrogen receptor beta (Homo sapiens) (Q92731 whole entry, looked up): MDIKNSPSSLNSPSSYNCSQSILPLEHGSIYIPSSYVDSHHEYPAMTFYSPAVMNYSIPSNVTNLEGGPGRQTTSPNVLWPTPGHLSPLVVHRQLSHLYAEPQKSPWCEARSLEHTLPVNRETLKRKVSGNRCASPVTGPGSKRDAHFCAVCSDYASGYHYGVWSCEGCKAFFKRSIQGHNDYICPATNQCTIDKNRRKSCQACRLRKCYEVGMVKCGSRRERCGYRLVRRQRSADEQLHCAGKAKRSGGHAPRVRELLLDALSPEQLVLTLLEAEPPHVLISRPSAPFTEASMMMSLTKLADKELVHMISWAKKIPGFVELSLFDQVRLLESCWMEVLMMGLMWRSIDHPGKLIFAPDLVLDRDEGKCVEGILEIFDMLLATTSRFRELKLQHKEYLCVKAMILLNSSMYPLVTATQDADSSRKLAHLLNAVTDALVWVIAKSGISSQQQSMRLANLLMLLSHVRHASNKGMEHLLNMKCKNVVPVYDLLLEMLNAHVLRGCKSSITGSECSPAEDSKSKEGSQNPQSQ
Sequence of Estrogen receptor (Homo sapiens) (P03372 whole entry, looked up): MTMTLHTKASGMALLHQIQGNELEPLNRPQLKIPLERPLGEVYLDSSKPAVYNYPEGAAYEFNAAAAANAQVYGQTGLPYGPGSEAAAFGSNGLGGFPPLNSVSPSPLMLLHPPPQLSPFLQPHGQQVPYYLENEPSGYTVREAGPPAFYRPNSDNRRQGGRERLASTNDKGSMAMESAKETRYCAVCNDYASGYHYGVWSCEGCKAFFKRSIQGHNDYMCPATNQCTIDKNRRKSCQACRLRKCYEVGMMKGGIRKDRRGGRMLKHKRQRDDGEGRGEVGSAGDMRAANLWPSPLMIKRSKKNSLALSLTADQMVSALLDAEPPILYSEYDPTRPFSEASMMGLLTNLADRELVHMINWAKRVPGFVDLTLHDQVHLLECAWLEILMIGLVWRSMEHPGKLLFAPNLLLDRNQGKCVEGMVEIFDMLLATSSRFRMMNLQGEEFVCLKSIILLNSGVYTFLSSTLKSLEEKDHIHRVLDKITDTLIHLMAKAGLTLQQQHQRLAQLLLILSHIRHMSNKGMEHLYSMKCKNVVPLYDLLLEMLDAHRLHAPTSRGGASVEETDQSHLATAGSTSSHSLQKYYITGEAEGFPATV

For the molecule `C=C[Si](C)(C)Cl`, the activity change, negative = cytotoxicity in assay [1] was -4.42% [at 6.97 µM]; in [4], -11.6% [at 8.39 µM]; in assay [7] it was -0.871% [at 8.39 µM]; in assay [11], -1.9% [at 8.39 µM]; in assay [12] it was 0.271% [at 8.39 µM]. Besides, the activity change in assay [2] was -2.03% [at 6.97 µM, hits give high values]; in assay [10] it was 1.18% [at 8.39 µM, hits give high values]. For the same molecule, in assay [3], the cytotoxicity increase is -7.78% [at 6.97 µM]. In addition, the viability change, negative = cytotoxic in assay [5] is 0.0065% [at 8.39 µM]; in assay [8], 9.73% [at 8.39 µM]; in [9], -1.01% [at 8.39 µM]. Further, the activity change, negative = inhibition in assay [6] is 3.64% [at 8.39 µM].

For the molecule `CCCCCc1ccc(O)cc1`, the Potency in assay [1] is 21.9 µM (active); in assay [2], 38.9 µM (active). The Potency result in assay [4], in [5], in assay [13], in [6], in [10] and in [14] was “inactive” each time. For the same molecule, the Potency result in assay [11] and in assay [15] was “inactive” throughout.

On to `CC(C)=NNC(N)=S`, for which the Potency result in assay [1], in assay [2], in assay [4], in assay [5], in assay [6] and in assay [8] was “inactive” each time. For the same molecule, the Potency entry in [10] and in assay [11] was “inactive” in each case. The Potency in [16] was 13.7 µM (active). For the same molecule, the result in assay [17] was inactive.

Turning to `CN1CCN(CCCN2c3ccccc3Sc3ccc(Cl)cc32)CC1`, the Potency entry in assay [1], in assay [2], in assay [4], in [5], in [13] and in assay [6] was “inactive” in each case. Further, the Potency entry in assay [7], in assay [10] and in [11] was “inactive” in each case. The Potency in assay [8] is 10.6 µM (active); in assay [16], 16.8 µM (active); in [12] it was 21.1 µM (active).

Consider `CN[C@H]1CC[C@@H](c2ccc(Cl)c(Cl)c2)c2ccc(S(N)(=O)=O)cc21`, for which the Potency is 38.9 µM (active) in [1]; 24.5 µM (active) in assay [2]; 30.6 µM (active) in assay [18]; 61.1 µM (active) in [13]; 30.6 µM (active) in assay [8]; 61.1 µM (active) in assay [9]. Besides, the Potency in assay [16] is 3.06 µM (active); in [14], 24.3 µM (active); in [12], 19.3 µM (active). The Potency entry in assay [4], in assay [6], in assay [7], in [10] and in assay [15] was “inactive” each time.

For the molecule `COc1cccc(-c2ccc(/C=C\CN3CCCCCC3)cc2Cl)c1`, the Potency is 48.7 µM (active) in assay [1] and 10.8 µM (active) in [16]. The Potency entry in assay [6], in [7] and in assay [10] was “inactive” throughout. In assay [17], the result was inactive.

As for `CCCCCCCCCCCC(=O)Cl`, the Potency entry in assay [1], in assay [2], in [3], in assay [5], in [13] and in assay [6] was “inactive” each time. Besides, the Potency entry in assay [8], in [9], in assay [10], in [16] and in [11] was “inactive” each time. The Potency in [12] is 34.4 µM (active).

On to `ClC(c1ccccc1)(c1ccccc1)c1ccccc1`, for which the Potency entry in [1], in assay [2], in [3], in assay [4], in assay [5] and in [6] was “inactive” in each case. Moreover, the Potency entry in assay [7], in assay [8], in [9], in [10], in [16] and in assay [12] was “inactive” in each case.

For `O=C1CCC(=O)N1`, the Potency entry in [2], in [19], in [3], in assay [4], in assay [5] and in assay [18] was “inactive” each time. The Potency result in assay [13], in assay [6], in assay [8], in assay [9], in [10] and in assay [16] was “inactive” each time. The Potency entry in assay [14], in assay [12] and in [15] was “inactive” throughout. In addition, the call in assay [17] was inactive.
